Assay results as given in PubChem BioAssay (NCI).
Several values for one entry are separate records, joined by “and”; a condition that tells them apart may be missing. Equal values may be shown once. This is part of a sample that, as a whole, favours compounds with a hit. Of some 83,000 tested, about 20% had one in any assay.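 A percent growth of 40 corresponds to 60% growth inhibition; 0 means no net growth; -100 means all cells died. Active threshold: below 10.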

What was measured:
Assay in all cases: NCI-60 one-dose screen, 48 h (100 = growth as untreated, 0 = no growth, -100 = all killed)
Settings in all cases: 10 µM unless noted
T-47D breast = test system: T-47D breast
BT-549 breast = test system: BT-549 breast
MDA-MB-435 melanoma = test system: MDA-MB-435 melanoma
SW-620 colon = test system: SW-620 colon
MCF7 breast = test system: MCF7 breast
HCT-116 colon = test system: HCT-116 colon
HCC-2998 colon = test system: HCC-2998 colon
KM12 colon = test system: KM12 colon

Measured: growth

Oc1cccnc1CN1CCOCC1
inactive: T-47D breast 93.1% | BT-549 breast 118% and 115% | MDA-MB-435 melanoma 109% and 99.3% | SW-620 colon 109% and 101% | MCF7 breast 95.2% and 90.7% | HCT-116 colon 104% and 103% | HCC-2998 colon 102% and 99.6% | KM12 colon 112% and 108%

Cc1ccc2cccc([N+](=O)[O-])c2n1
inactive: T-47D breast 97.4% and 97.8% | BT-549 breast 121% and 93.5% | MDA-MB-435 melanoma 110% and 108% | SW-620 colon 119% and 103% | MCF7 breast 105% and 95.7% | HCT-116 colon 114% and 97.7% | HCC-2998 colon 102% and 103% | KM12 colon 111% and 107%

CCOc1ccc(/C=C\C(=O)O)cc1
inactive: T-47D breast 122% | BT-549 breast 125% | MDA-MB-435 melanoma 107% | SW-620 colon 101% | MCF7 breast 95.2% | HCT-116 colon 119% | HCC-2998 colon 109% | KM12 colon 106%

Nc1c(S(=O)(=O)O)cc(Br)c2c1C(=O)c1ccccc1C2=O
inactive: T-47D breast 90% and 96.7% | BT-549 breast 110% | MDA-MB-435 melanoma 105% and 115% | SW-620 colon 109% and 111% | MCF7 breast 96.8% and 93.8% | HCT-116 colon 109% | HCC-2998 colon 108% and 109% | KM12 colon 104% and 108%

Cn1c(N)c(N=O)c(=O)n(C)c1=O
inactive: T-47D breast 105% and 99.8% | BT-549 breast 111% and 96.8% | MDA-MB-435 melanoma 109% and 102% | SW-620 colon 106% and 101% | MCF7 breast 98.1% and 99.5% | HCT-116 colon 102% and 90.8% | HCC-2998 colon 106% | KM12 colon 106% and 94.8%

O=C1c2ccccc2CN1c1ccccc1
inactive: T-47D breast 95.8% | BT-549 breast 96.6% | MDA-MB-435 melanoma 97.9% | SW-620 colon 105% | MCF7 breast 106% | HCT-116 colon 91.7% | HCC-2998 colon 128% | KM12 colon 101%

COC(=O)c1nc(=S)[nH]c(C(=O)OC)c1C(=O)c1ccc(OC)cc1
inactive: T-47D breast 125% | BT-549 breast 109% | MDA-MB-435 melanoma 110% | SW-620 colon 105% | MCF7 breast 93.6% | HCT-116 colon 115% | HCC-2998 colon 118% | KM12 colon 103%

O=c1[nH]c(=S)[nH]n1C(=S)n1[nH]c(=S)[nH]c1=O
inactive: T-47D breast 92% | BT-549 breast 108% | MDA-MB-435 melanoma 110% | SW-620 colon 98.5% | MCF7 breast 91.8% | HCT-116 colon 102% | HCC-2998 colon 99.6% | KM12 colon 98.4%

O=c1[nH]c(=O)n(C2OC(CO)C(O)C2O)cc1I (configuration not stated)
inactive: T-47D breast 105% and 100% | BT-549 breast 143% and 108% | MDA-MB-435 melanoma 106% and 95% | SW-620 colon 101% | MCF7 breast 89% and 107% | HCT-116 colon 109% and 95.8% | HCC-2998 colon 109% and 95.8% | KM12 colon 109% and 100%

O=C1C=CC(=O)N1Cc1ccco1
inactive: T-47D breast 91.7% | BT-549 breast 100% | MDA-MB-435 melanoma 95.8% | SW-620 colon 58.4% | MCF7 breast 62% | HCT-116 colon 52.5% | HCC-2998 colon 101% | KM12 colon 103%

O=C(O)C(Cc1ccc(OS(=O)(=O)Cc2ccccc2)cc1)NS(=O)(=O)Cc1ccccc1 (configuration not stated)
inactive: T-47D breast 101% and 99.9% | BT-549 breast 104% and 106% | MDA-MB-435 melanoma 98.7% and 111% | SW-620 colon 105% | MCF7 breast 91.4% and 98.4% | HCT-116 colon 105% and 109% | HCC-2998 colon 115% | KM12 colon 101% and 106%

C(#CCN1CCOCC1)CCCN1CCOCC1
inactive: T-47D breast 105% and 101% | BT-549 breast 99.5% and 53.3% | MDA-MB-435 melanoma 102% and 101% | SW-620 colon 109% and 106% | MCF7 breast 91.9% and 99.5% | HCT-116 colon 105% and 107% | HCC-2998 colon 99.6% and 98.9% | KM12 colon 105% and 106%

CCN(C)c1ccccc1
inactive: T-47D breast 105% | BT-549 breast 84.2% | MDA-MB-435 melanoma 104% | SW-620 colon 110% | MCF7 breast 90.7% | HCT-116 colon 106% | HCC-2998 colon 107% | KM12 colon 109%

O=[N+]([O-])c1cccc2ccc(N/N=C/c3ccccc3O)nc12
inactive: T-47D breast 38.1% and 78% | BT-549 breast 68.6% and 103% | MDA-MB-435 melanoma 101% and 106% | SW-620 colon 21.7% and 96.4% | MCF7 breast 42.5% and 61.7% | HCT-116 colon 20.8% and 67.8% | HCC-2998 colon 110% | KM12 colon 86.8% and 84.3%
